# Assay results published in PubChem BioAssay (NCATS).
# Values without a mark were called inactive. Results filed as inconclusive are left out. Activity calls are given as the source filed them. Unless noted, the call rests on the fitted dose curve; in most records, active means well fitted curve in either direction with a large enough effect (not every such curve was filed as active); inconclusive means small, poorly fitted or top-dose-only effect, or another doubt; inactive means flat fitted curve, though single readings scatter.
# Key:
# [1] = target: Lysosomal acid glucosylceramidase (Homo sapiens) (UniProt P04062); assay: Glucocerebrosidase-p2 (AID 348; in the data active means potency below about 10 µM; further: potency means the concentration at half of the fitted maximal effect); conditions: purified GBA, blue fluorogenic substrate, 40 min
# Sequence of Lysosomal acid glucosylceramidase (Homo sapiens) (P04062 whole entry, looked up): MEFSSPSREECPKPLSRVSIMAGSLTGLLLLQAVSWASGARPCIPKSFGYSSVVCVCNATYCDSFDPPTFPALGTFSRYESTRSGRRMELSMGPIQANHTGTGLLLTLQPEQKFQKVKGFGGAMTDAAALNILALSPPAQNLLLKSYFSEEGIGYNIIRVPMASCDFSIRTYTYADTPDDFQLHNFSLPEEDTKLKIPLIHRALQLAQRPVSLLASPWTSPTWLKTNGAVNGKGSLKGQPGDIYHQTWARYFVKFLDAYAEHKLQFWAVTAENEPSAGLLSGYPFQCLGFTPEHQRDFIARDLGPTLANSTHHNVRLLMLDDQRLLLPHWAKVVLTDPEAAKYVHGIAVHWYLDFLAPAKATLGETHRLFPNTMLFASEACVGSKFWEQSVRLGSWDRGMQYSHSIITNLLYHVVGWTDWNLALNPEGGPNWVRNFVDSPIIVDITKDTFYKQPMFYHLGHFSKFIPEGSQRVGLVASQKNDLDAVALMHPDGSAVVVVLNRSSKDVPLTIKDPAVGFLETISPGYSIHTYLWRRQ
# Summary of the method: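 Normal human glucocerebrosidase (0.2 nM) with blue fluorogenic substrate (80 uM final) in citrate/phosphate pH 5.9 with 10mM sodium taurocholate, 0.01% tween-20; 40 min RT, NaOH/glycine stop; fluorescence Ex 365/Em 440; AC50 from a titration from 0.6 nM upwards.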
# [2] = AP1 Signaling Pathway (AID 357); conditions: ME-180 AP-1-bla reporter, EGF-induced, beta-lactamase ratio, 5 h; at 7.69 µM (top of the series) unless noted; further: on the % scale 0 is the no-effect control and ±100 the full control effect
# Summary of the method: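 AP-1-bla ME-180 cells with beta-lactamase reporter under AP-1 response element, stimulated with EC50 EGF; compounds titrated, 5 hours at 37 degrees Celsius. CCF4 read at 460/530 nm ratio; positive and negative modulators judged by AC50.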
# [3] = target: Cytochrome P450 1A2 (Homo sapiens) (UniProt P05177); assay: p450-cyp1a2 (AID 410; calls by dose curve; further: potency means the concentration at half of the fitted maximal effect;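 on activity change, negative = inhibition: -100% = full effect of reference inhibitor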); conditions: recombinant CYP1A2, luciferin-ME demethylation, luminescence; series mostly up to 57 µM
# Sequence of Cytochrome P450 1A2 (Homo sapiens) (P05177 whole entry, looked up): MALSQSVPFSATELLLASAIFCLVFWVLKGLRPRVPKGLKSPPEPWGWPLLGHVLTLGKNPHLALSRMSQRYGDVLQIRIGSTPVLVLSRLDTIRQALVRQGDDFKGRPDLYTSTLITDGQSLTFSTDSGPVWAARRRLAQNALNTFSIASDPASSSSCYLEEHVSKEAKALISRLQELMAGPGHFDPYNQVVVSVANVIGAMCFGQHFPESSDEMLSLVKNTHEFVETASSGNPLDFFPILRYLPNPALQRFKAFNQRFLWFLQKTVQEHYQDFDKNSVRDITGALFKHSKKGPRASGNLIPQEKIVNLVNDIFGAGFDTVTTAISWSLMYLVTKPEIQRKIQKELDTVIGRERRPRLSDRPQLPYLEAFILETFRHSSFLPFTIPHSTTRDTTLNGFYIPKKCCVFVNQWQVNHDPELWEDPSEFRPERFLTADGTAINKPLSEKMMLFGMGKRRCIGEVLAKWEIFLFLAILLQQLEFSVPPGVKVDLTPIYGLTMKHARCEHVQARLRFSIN
# Summary of the method: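 20nM CYP1A2, 100uM Luciferin-ME (=Km), 100mM KPO4; cpd 10 min RT; +NADPH regen, 60 min RT; stop/detect 20 min; luminescence. Normalized to furafylline 57 uM = full inhibition.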
# [4] = NFAT Signaling Pathway (AID 444); conditions: Jurkat NFAT-bla M1, carbachol, beta-lactamase ratio, 5 h; at 7.69 µM (top of the series) unless noted;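 further: carbachol stimulus at about its EC50 of 1 µM final; on the % scale 0 is the no-effect control and ±100 the full control effect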
# Summary of the method: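 Jurkat cells carrying an NFAT-driven β-lactamase reporter and co-transfected muscarinic M1 receptor were treated with compound plus carbachol (1 uM final, an EC50 level) for 5 h at 37 °C. CCF4 loading followed for 1 h at RT; 460/530 nm ratio gave %activity.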
# [5] = Stat Signaling Pathway (AID 446); conditions: ME-180 (cervical carcinoma) SIE beta-lactamase reporter, IL-6 stimulated, 5 h; at 7.69 µM (top of the series) unless noted;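 further: ME-180 cervical cancer cells given 40 pM IL-6 alongside compound; SIE-controlled beta-lactamase reporter measured as 460/530 nm FRET emission ratio; on the % scale 0 is the no-effect control and ±100 the full control effect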
# Summary of the method: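 Normalization used AC90 stimulation (300 pM IL-6) and AC90 inhibition (125 nM pan-JAK inhibitor at 40 pM IL-6). The underlying signal is SIE-driven beta-lactamase in ME-180 cells after 5 h IL-6 exposure with compound.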
# [6] = target: Glucocorticoid receptor (Homo sapiens) (UniProt P04150); assay: GR-EFC Redistribution (AID 451; calls by dose curve; further: potency means the concentration at half of the fitted maximal effect); conditions: CHO-K1 GR-EFC translocation, beta-gal luminescence, 2 h
# Sequence of Glucocorticoid receptor (Homo sapiens) (P04150 whole entry, looked up, the tested form may be a part): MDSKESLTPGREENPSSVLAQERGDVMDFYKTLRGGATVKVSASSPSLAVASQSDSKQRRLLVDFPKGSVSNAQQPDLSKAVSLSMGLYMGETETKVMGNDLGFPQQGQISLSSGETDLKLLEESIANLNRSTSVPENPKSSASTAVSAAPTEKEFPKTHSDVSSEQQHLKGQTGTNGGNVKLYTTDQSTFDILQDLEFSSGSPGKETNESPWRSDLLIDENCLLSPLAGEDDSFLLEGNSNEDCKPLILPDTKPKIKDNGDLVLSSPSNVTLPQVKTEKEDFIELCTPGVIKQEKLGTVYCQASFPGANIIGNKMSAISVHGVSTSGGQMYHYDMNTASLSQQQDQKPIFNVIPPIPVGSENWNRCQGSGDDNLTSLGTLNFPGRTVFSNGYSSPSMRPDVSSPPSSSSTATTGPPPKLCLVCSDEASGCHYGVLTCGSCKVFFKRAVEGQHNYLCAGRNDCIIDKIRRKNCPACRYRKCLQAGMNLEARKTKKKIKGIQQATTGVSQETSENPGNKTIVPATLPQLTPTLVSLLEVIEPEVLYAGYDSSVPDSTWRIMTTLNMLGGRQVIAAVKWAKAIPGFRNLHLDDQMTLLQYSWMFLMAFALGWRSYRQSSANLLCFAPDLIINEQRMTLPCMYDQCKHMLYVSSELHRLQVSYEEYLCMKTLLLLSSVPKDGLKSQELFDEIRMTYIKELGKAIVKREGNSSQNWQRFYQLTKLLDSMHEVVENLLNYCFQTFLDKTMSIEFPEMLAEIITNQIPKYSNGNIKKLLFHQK
# Summary of the method: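 CHO-K1 cells stably expressing nuclear-localized β-gal enzyme acceptor and GR fused C-terminally to the enzyme donor fragment; ligand-driven nuclear translocation restores β-gal by complementation. Compounds titrated up to 46 uM final, 2 h at 37 °C; luminescence read.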
# [7] = target: Mitogen-activated protein kinase 10 (Mus musculus) (UniProt Q61831); assay: JNK3 AlphaScreen Assay (AID 530); conditions: JNK3 lysate, c-Jun phosphorylation; series mostly up to 57.1 µM;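 further: kinase came from lysate of stimulated human HepG2 cells; signal reports phosphorylation of biotinylated GST-cJun 1-79 at Ser73 with 10 µM ATP; on the % scale 0 is the no-effect control and ±100 the full control effect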
# Summary of the method: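 Biotinylated GST-cJun(1-79) served as substrate for JNK3 in HepG2 lysates stimulated with IL-1beta and TNF-alpha. ATP was 10 uM final, pH 7.6. Ser73 phosphorylation was quantified by AlphaScreen (680 nm excitation).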
# [8] = target: 3',5'-cyclic-AMP phosphodiesterase 4B (Homo sapiens) (UniProt Q07343); assay: qHTS Assay for Inhibitors of PDE-IV (AID 607; active means well fitted activation curve with a large enough effect in the main read-out, with a control signal flat, not every such curve was filed as active; further: % of control where 0% means no effect); conditions: HEK293 ACTOne CNG channel cells, membrane potential fluorescence; series mostly up to 22.9 µM
# Sequence of 3',5'-cyclic-AMP phosphodiesterase 4B (Homo sapiens) (Q07343 whole entry, looked up): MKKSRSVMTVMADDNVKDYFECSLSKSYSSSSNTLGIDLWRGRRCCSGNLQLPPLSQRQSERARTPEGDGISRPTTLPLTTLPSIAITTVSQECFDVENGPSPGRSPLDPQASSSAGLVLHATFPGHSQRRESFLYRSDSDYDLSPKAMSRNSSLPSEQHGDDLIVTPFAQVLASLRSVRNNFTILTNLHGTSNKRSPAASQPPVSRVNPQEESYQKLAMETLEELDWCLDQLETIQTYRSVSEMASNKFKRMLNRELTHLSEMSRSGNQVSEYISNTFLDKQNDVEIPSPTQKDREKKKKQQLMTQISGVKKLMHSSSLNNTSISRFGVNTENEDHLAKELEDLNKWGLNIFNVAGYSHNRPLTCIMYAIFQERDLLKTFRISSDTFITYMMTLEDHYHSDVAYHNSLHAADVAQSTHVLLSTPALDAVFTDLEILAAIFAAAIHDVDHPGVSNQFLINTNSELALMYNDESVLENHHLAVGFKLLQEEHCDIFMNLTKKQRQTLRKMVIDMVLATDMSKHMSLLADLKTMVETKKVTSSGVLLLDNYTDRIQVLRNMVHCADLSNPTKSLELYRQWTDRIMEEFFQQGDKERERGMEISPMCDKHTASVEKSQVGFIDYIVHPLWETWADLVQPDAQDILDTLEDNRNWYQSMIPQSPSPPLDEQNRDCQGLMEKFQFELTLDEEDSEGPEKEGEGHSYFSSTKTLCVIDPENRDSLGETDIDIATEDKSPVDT
# Summary of the method: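 HEK293 ACTOne cells with CNG channel (1000/well), endogenous PDE4; membrane potential dye, compounds up to 22.9 uM final. Fluorescence Ex 535/Em 590; RO 20-1724 (100 uM final) as reference.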
# [9] = target: Cytochrome P450 3A4 (Homo sapiens) (UniProt P08684); assay: qHTS Assay for Inhibitors and Substrates of Cytochrome P450 3A4 (AID 884; active means well fitted curve in the direction sought with a large enough effect; an effect the other way counts as inactive or inconclusive; further: potency means the concentration at half of the fitted maximal effect; nearly all actives have a fitted effect of over 50% in size); conditions: recombinant CYP3A4, Luciferin-PPXE luminescence; series mostly up to 57.1 µM
# Sequence of Cytochrome P450 3A4 (Homo sapiens) (P08684 whole entry, looked up): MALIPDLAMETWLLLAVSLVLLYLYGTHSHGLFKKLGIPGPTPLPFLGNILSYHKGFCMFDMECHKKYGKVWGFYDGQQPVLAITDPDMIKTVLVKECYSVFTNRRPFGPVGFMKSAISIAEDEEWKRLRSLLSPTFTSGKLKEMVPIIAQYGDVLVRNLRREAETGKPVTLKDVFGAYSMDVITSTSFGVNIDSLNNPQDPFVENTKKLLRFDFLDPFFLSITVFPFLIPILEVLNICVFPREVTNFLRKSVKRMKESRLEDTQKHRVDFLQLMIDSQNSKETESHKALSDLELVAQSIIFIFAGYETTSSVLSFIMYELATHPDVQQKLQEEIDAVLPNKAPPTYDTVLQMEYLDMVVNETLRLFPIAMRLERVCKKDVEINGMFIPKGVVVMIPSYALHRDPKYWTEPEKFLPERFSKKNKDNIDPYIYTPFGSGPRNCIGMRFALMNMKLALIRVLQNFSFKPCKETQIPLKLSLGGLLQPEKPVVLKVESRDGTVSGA
# Summary of the method: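 Luminescent readout of luciferin produced by CYP3A4 (20 nM) dealkylation of Luciferin-PPXE, 25 uM (its KM). NADPH-driven reaction ran 60 min at RT after 10 min compound preincubation; data scaled to 57 uM ketoconazole as 100% inhibition.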
# [10] = target: Cytochrome P450 3A4 (Homo sapiens) (UniProt P08684); assay: qHTS Assay for Activators of Cytochrome P450 3A4 (AID 885; active means well fitted curve in the direction sought with a large enough effect; an effect the other way counts as inactive or inconclusive; further: nearly all actives have a fitted effect of over 65% in size); conditions: recombinant CYP3A4, Luciferin-PPXE luminescence, 60 min; series mostly up to 57.1 µM
# Summary of the method: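 Human CYP3A4 dealkylates Luciferin-PPXE to luciferin, which luciferase detection converts to light. Substrate was at its KM (25uM), buffer 200mM KPO4, reaction 60 min at RT.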
# [11] = Primary qHTS for small molecule stabilizers of the endoplasmic reticulum resident proteome: Secreted ER Calcium Modulated Protein (SERCaMP) assay (AID 1508630; active means well fitted curve in the direction sought with a large enough effect; an effect the other way counts as inactive or inconclusive; further: on the % scale 0 is the no-effect control and ±100 the full control effect); conditions: SH-SY5Y GLuc-SERCaMP (Gaussia luciferase released on ER calcium loss) secretion, thapsigargin, luminescence; series mostly up to 38.4 µM
# Summary of the method: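 The SH-SY5Y reporter protocol was run at 3 concentrations up to 38.3 uM (primary) or 11 concentrations (follow-up): 16 h compound, 100 nM thapsigargin for 4 h, then extracellular luciferase luminescence.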
# [12] = target: Glucocorticoid receptor (Homo sapiens) (UniProt P04150); assay: GR-GFP Redistribution (AID 450;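 active means compounds whose dose series gives a full or clear partial fitted curve of increased nuclear translocation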; further: potency means the concentration at half of the fitted maximal effect); conditions: U2OS GR-GFP nuclear translocation, laser cytometry, 2 h
# [13] = target: Cytochrome P450 2C9 (Homo sapiens) (UniProt P11712); assay: qHTS Assay for Inhibitors and Substrates of Cytochrome P450 2C9 (AID 883; active means well fitted curve in the direction sought with a large enough effect; an effect the other way counts as inactive or inconclusive; further: potency means the concentration at half of the fitted maximal effect; nearly all actives have a fitted effect of over 60% in size); conditions: recombinant CYP2C9, luciferin-H luminescence, 60 min; series mostly up to 57.1 µM
# Sequence of Cytochrome P450 2C9 (Homo sapiens) (P11712 whole entry, looked up): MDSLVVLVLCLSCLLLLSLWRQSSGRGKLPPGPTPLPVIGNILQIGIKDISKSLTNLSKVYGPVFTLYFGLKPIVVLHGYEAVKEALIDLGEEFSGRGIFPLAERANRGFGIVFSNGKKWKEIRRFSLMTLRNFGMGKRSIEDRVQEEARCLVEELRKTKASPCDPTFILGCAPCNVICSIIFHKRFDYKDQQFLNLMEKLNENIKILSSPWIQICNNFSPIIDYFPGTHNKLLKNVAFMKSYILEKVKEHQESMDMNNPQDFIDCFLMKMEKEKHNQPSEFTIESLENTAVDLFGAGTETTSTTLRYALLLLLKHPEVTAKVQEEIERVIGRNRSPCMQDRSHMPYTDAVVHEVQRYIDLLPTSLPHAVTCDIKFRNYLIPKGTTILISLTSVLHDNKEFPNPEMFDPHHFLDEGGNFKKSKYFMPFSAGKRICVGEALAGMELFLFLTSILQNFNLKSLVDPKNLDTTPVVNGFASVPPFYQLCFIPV
# Summary of the method: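 A luminogenic readout tracked human CYP2C9 (10nM) converting deoxyluciferin (100uM, at KM) in 25mM KPO4 during 60 min at 37C with regenerated NADPH. Values normalized to 57uM sulphaphenazole as complete inhibition.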
# [14] = target: Cytochrome P450 2C19 (Homo sapiens) (UniProt P33261); assay: qHTS Assay for Inhibitors and Substrates of Cytochrome P450 2C19 (AID 899; active means well fitted curve in the direction sought with a large enough effect; an effect the other way counts as inactive or inconclusive; further: potency means the concentration at half of the fitted maximal effect; nearly all actives have a fitted effect of over 60% in size); conditions: recombinant CYP2C19, luciferin-H EGE luminescence; series mostly up to 57.1 µM
# Sequence of Cytochrome P450 2C19 (Homo sapiens) (P33261 whole entry, looked up): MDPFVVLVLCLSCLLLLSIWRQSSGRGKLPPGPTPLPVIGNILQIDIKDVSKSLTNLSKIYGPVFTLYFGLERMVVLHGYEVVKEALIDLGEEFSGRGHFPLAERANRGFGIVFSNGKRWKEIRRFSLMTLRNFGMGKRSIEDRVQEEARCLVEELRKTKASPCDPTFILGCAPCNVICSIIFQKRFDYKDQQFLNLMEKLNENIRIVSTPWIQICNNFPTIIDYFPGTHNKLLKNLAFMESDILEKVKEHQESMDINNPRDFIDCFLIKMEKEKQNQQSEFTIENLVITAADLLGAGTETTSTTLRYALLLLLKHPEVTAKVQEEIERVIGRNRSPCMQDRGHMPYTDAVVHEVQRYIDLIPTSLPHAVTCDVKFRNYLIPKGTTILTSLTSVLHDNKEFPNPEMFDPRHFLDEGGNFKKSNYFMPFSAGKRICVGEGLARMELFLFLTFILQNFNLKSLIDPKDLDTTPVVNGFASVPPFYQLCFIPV
# Summary of the method: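 NADPH-dependent conversion of Luciferin-H EGE (10uM, at KM) by 5nM enzyme in 50mM KPO4, 60 min at 37C following 10 min compound preincubation. Stopped with luciferin detection buffer; luminescence read after 20 min.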
# [15] = target: Ubiquitin carboxyl-terminal hydrolase 1 (Homo sapiens) (UniProt O94782); assay: Inhibitors of USP1/UAF1: Pilot qHTS (AID 504865; active means well fitted curve in the direction sought with a large enough effect; an effect the other way counts as inactive or inconclusive;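 further: rhodamine fluorescence freed from ubiquitin-rhodamine substrate followed over time; top concentration of the series differs between compounds; on the % scale 0 is the no-effect control and ±100 the full control effect; nearly all actives have a fitted effect of over 35% in size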); conditions: purified USP1/UAF1, Ub-rhodamine cleavage fluorescence; series mostly up to 54.9 µM
# Summary of the method: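 USP1/UAF1 complex at 1 nM preincubated 15 min at room temperature with compound, then Ub-Rho substrate added at 150 nM final. Fluorescence (480/540 nm) read kinetically in 50 mM HEPES pH 7.8, 0.5 mM EDTA, 1 mM TCEP, 0.1 mg/ml BSA, 0.01% Tween-20.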
# [16] = target: Cytochrome P450 2D6 (Homo sapiens) (UniProt P10635); assay: qHTS Assay for Inhibitors and Substrates of Cytochrome P450 2D6 (AID 891; active means well fitted curve in the direction sought with a large enough effect; an effect the other way counts as inactive or inconclusive; further: potency means the concentration at half of the fitted maximal effect; nearly all actives have a fitted effect of over 60% in size); conditions: recombinant CYP2D6, luciferin-ME EGE luminescence; series mostly up to 57.1 µM
# Sequence of Cytochrome P450 2D6 (Homo sapiens) (P10635 whole entry, looked up): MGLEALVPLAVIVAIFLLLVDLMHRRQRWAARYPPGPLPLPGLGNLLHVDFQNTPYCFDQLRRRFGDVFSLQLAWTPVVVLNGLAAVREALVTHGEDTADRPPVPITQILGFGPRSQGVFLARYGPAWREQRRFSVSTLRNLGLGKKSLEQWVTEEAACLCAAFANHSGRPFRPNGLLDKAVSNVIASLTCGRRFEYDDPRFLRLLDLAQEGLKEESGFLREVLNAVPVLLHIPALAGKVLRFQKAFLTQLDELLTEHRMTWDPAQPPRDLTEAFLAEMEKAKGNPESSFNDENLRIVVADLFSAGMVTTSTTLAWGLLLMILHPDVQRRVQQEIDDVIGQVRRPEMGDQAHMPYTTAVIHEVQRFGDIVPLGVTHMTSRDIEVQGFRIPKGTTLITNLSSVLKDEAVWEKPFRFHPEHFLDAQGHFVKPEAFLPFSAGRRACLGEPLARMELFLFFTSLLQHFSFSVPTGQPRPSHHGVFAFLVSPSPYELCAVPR
# Summary of the method: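 Luminescent read-out of luciferin formed by 5 nM human CYP2D6 demethylating 30 uM Luciferin-ME EGE (Km level) over 60 min at room temperature after NADPH regeneration addition. Data normalized to full inhibition by 1.43 uM quinidine.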
SMILES,Potency [1] [µM],"activity change, negative = inhibition [2] [%]",Potency [3],"activity change, negative = inhibition [4] [%]","activity, negative = inhibition [5] [%]",Potency [6] [µM],Potency [7],Potency [8],Potency [9],Potency [10],outcome [11],Potency [12] [µM],Potency [13],Potency [14],Potency [15],Potency [16]
O=C(c1ccncc1)N1CCC[C@@]2(CCN(c3ccccc3)C2)C1,> 11.4,-9.5,inactive,-16.6,3.29,> 46,inactive,inactive,3.16 µM (active),inactive,inactive,–,–,–,–,–
O=C(Nc1cccc(F)c1)N1CC[C@@]2(CCCN(C(=O)c3cnccn3)C2)C1,> 11.4,4.63,inactive,12.9,2.65,> 46,inactive,inactive,–,inactive,inactive,–,–,–,–,–
O=C(c1cc(C(F)(F)F)cc(C(F)(F)F)c1)N1CCC2(CC1)CN(Cc1ccncc1)C2,> 11.4,-12.2,20 µM (active),-6.5,5.6,> 46,inactive,inactive,–,inactive,inactive,–,–,–,–,–
COCC(=O)N1CCC2(CCCN(c3cccc(-c4ccccc4)c3)C2)CC1,> 11.4,-22.8,15.8 µM (active),17,-10.6,> 46,inactive,–,–,inactive,inactive,–,–,–,–,–
O=C(Nc1cccc(F)c1)N1CC[C@@]2(CCCN(S(=O)(=O)c3ccccc3)C2)C1,> 11.4,-21,15.8 µM (active),7.62,-7.95,> 46,inactive,inactive,–,inactive,inactive,–,–,–,–,–
Cc1noc(C)c1C(=O)N1CCC[C@@]2(CCN(Cc3nccs3)C2)C1,> 11.4,-0.7,inactive,9.88,-7.79,> 46,inactive,inactive,–,inactive,inactive,–,–,–,–,–
COc1ccc(NC(=O)N2CCCC3(CCN(C(=O)c4cccn4C)CC3)C2)cc1,> 11.4,-2.59,25.1 µM (active),-20.9,-3.06,> 46,inactive,inactive,–,inactive,inactive,–,–,–,–,–
COC(=O)N1CCC2(CC1)CCN(c1ccncc1)CC2,> 11.4,6.46,inactive,–,20.2,> 46,inactive,inactive,–,–,inactive,–,–,–,–,–
O=c1c(-c2cccc(Cl)c2)nc2cncnc2n1Cc1ccccc1Cl,> 11.4,15.6,2 µM (active),–,-2.1,> 46,inactive,–,–,inactive,inactive,> 9.22,3.98 µM (active),5.01 µM (active),–,–
O=c1c(-c2ccc(F)c(F)c2)nc2cncnc2n1-c1ccccc1,> 11.4,-19.9,12.6 µM (active),3.06,–,> 46,inactive,–,–,inactive,inactive,> 9.22,–,–,–,–
c1ccc(Nc2ncncc2-c2ccc3c(c2)OCO3)cc1,> 11.4,-19.3,0.316 µM (active),9.45,–,> 46,inactive,–,0.794 µM (active),inactive,inactive,> 46,–,0.251 µM (active),inactive,–
N#Cc1ccc(CN2CCC3(CC2)CCN(C(=O)c2csnn2)CC3)cc1,> 11.4,3.47,inactive,–,-1.95,> 46,inactive,inactive,–,–,inactive,–,–,–,–,–
CC(C)NC(=O)N1CCCC2(CCN(C(=O)c3ccco3)CC2)C1,> 11.4,4.82,inactive,-9.54,–,> 46,inactive,inactive,–,inactive,inactive,–,–,–,–,2.51 µM (active)
COc1ccccc1CCn1c(=O)c(-c2ccc(Cl)cc2)nc2cncnc21,> 11.4,10.2,0.631 µM (active),–,6.76,> 46,inactive,inactive,3.98 µM (active),inactive,inactive,> 9.22,3.98 µM (active),0.398 µM (active),–,–
